Assay outcomes deposited in PubChem BioAssay by National Center for Advancing Translational Sciences (NCATS).
Compounds with a hit are over-represented: about 9.2% of the library has one in this group of screens.
SMN2 splice enh – SMN2 splice variant enhancement | HEK293 SMN2-luciferase splicing reporter, luminescence, 30-36 h | Potency, µM (highest dose often 46.1 µM), without a hit: top-dose activity change, positive = activation, most hits filed as activators | actives 2.8% (n = 210,000) | AID 1458; note: % of control where 0% means no effect; nearly all actives have a fitted effect of over 55% in size
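qHTS luciferase splicing reporter: luminescence rises when SMN2 exon 7 is included in transfected HEK293 cells. Compound exposure lasted 30-36 h at 37C, with 4.5 mM final sodium butyrate as control, followed by a ONE-Glo read.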
FLuc modulator – firefly luciferase modulation, counter-screen for miR-21 project | P08659 | purified FLuc, Km substrates, luminescence inhibition | AID 588342 | Potency, µM (top dose mostly 57.5 µM), without a hit: at the highest dose activity change, negative = inhibition, usual class: inhibitors | actives 6.9% (n = 360,000);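 note: plate controls were vehicle for no effect and reference inhibitor for full effect; nearly all actives have a fitted effect of over 55% in size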
Target sequence (P08659 whole entry, looked up): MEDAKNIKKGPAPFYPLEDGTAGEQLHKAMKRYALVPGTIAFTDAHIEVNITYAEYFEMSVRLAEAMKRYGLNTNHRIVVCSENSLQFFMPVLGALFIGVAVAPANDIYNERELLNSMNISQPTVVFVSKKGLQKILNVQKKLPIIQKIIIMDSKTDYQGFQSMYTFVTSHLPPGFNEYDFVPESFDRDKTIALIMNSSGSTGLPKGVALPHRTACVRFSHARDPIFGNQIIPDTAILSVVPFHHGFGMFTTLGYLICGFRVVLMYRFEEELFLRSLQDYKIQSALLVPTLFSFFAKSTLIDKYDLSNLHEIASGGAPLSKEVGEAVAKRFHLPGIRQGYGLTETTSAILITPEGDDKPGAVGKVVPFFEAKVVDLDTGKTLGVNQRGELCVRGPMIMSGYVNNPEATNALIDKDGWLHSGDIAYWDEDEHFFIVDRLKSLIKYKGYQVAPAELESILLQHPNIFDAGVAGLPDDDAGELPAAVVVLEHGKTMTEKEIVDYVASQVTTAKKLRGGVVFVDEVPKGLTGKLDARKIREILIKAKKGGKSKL
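Purified P. pyralis luciferase (10nM final) with 10uM D-luciferin and 10uM ATP (Km levels) in 50mM Tris acetate pH 7.5, 10mM Mg acetate, 0.01% Tween-20, 0.05% BSA; qHTS 6-point titration, ~60 µM downward; luminescence read.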
Rab9 prom act – activates the Rab9 promoter. Potency, µM (doses to about 9.22 µM), for the others: top-dose activation, negative = inhibition, actives largely listed as activators. Huh7 Rab9 promoter-luciferase reporter, luminescence, 24 h. AID 485297. actives 2.8% (n = 320,000); note: % of control where 0% means no effect; nearly all actives have a fitted effect of over 60% in size
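Luminescence from Amplite-detected luciferase (10 minutes, ambient) reports Rab9 promoter activation. Before that, stable Rab9-luciferase Huh7 cells (1500/well, reduced-serum OP-MEM I plus 10% FBS) were exposed to compound for 24 hours at 37C.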
NPC1 prom act – activators of NPC1 promoter | Huh7 NPC1 promoter luciferase reporter, 24 h | Potency, µM (series often up to 9.22 µM), for inactives: at the highest dose activation, most hits filed as activators | actives 2.4% (n = 320,000) | AID 485313; note: % of control where 0% means no effect; nearly all actives have a fitted effect of over 60% in size
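Compounds in DMSO were transferred onto Huh7 NPC1-luciferase reporter cells pre-incubated 2 h; after 24 h at 37 °C, Amplite reagent was dispensed and luminescence recorded 10 min later.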
ELG1 genotox – inducers of genotoxicity in HEK293T ELG1-luciferase cells. Potency, µM (titrated, usually from 46 µM), for the others: at the top dose activity change, positive = activation, usual class: activators. HEK293T ELG1-luciferase reporter, luminescence, 16 h. AID 504466. actives 1.3% (n = 330,000); note: % of control where 0% means no effect; nearly all actives have a fitted effect of over 60% in size
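Reporter readout depends on ELG1 protein level, which increases with genetic stress. After 16 hr compound exposure at 37 °C, luciferase activity was quantified using ONE-Glo.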
ELG1 repair inh – inhibitors of ELG1-dependent DNA repair in HEK293T cells; HEK293T ELG1-luciferase reporter, luminescence, 16 h; DNA damage induced by 5-fluorouridine; Potency, µM (highest dose often 46.1 µM), for the others: at the top dose activity change, negative = inhibition, actives largely listed as inhibitors; actives 2.3% (n = 330,000); AID 504467; note: % is set by controls: 0 for no effect and ±100 for the full control effect; nearly all actives have a fitted effect of over 55% in size
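Luminescence from the luciferase reporter, measured 30 min after ONE-Glo reagent at room temperature, was the read-out. Beforehand, 2,000 cells per well were exposed for 16 hr at 37 °C to 5-fluorouridine together with compound or vehicle.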
The depositor's hits bear a star; ? = inconclusive; / = no result given; [ ] = dose if it differs, or a comment. Calls come from the whole dose curve; as a rule, active = well fitted curve in the direction sought with a large enough effect; inconclusive = small, poorly fitted or top-dose-only effect, or another doubt; inactive = no such curve, though single readings can be large; an effect the other way counts as inactive or inconclusive. Potency is the fitted concentration of half-maximal effect.

SMILES | SMN2 splice enh | FLuc modulator | Rab9 prom act | NPC1 prom act | ELG1 genotox | ELG1 repair inh
Oc1[nH]c(N=C2N=c3ccccc3=N2)c2ccccc12 | / | 1.3µM* | ? | 3.2µM* | 6.5µM* | ?
Cc1c(C(=O)O)oc2ccc(S(=O)(=O)NCc3ccccc3)cc12 | 3% | 5% | 1% | 5% | 0% | 9.2µM*
Cc1cc(C)c2nc(N3CCC(C(=O)NCc4cccnc4)CC3)sc2c1 | -26% | ? | 11% | 1% | 0% | -9%
CC(C)(C)c1ccc(C(=O)NC(=S)Nc2nc3c(s2)CCCC3)cc1 | -52% | 5.4µM* | ? | 28% | ? | ?
COC(=O)[C@@H](Cc1c[nH]c2ccccc12)NC(=O)C1CCCN(S(=O)(=O)c2ccc(C)cc2)C1 (stereo not given in full) | / | -2% | 3% | 0% | -9% | -11%
COc1ccc(-c2nn(-c3ccccc3)cc2C(=O)NC(=S)Nc2cc(Cl)ccc2Cl)cc1 | / | -2% | -9% | -15% | 6% | ?
Cc1cc(=O)[nH]c2nnc(-c3ccc(Br)cc3)n12 | / | 0.95µM* | ? | 2.8µM* | ? | ?
CN(c1ccccc1)S(=O)(=O)c1nnc(NC(=O)c2cccs2)s1 | / | 1.1µM* | / | / | / | /
CCc1ccc(C2=NNC(=Nc3cccc(S(=O)(=O)N(C)C)c3)SC2)cc1 | -80% | 11µM* | 10% | 22% | 4% | ?
Cc1cc(-c2csc(N)n2)c(C)n1Cc1ccco1 | ? | ? | 0% | 0% | -2% | 7%
CN(C)Cc1cc(C(C)(C)C)cc(CNC2CCCCC2)c1O | -13%[9.22 µM] | / | / | / | / | /
CC1CCN(c2ncnc3c2cnn3-c2ccc(F)cc2)CC1 | / | 3µM* | / | / | / | /
O=C(CN1C(=O)NC2(CCCCC2)C1=O)N1CCN(S(=O)(=O)c2cccc([N+](=O)[O-])c2)CC1 | / | 1% | 1% | 0% | 2% | -1%
O=C1/C(=C/c2ccc([N+](=O)[O-])cc2)CCC1C1CCCC1 (stereo not given) | / | 0.76µM* | -1%[1.84 µM] | -6% | 13% | ?
O=C(CCCCn1c(=O)c2ccccc2n(Cc2ccc(Cl)cc2)c1=O)NCc1ccccc1Cl | -7% | -8% | / | / | / | /
COc1cc(-c2n[nH]c(=S)n2-c2ccc(Br)cc2)cc(OC)c1OC | / | 1% | 2% | 1% | 3% | 11%
O=C(Nc1ccccc1[N+](=O)[O-])c1cc2ccccc2nc1Cl | / | 6% | 0% | -3% | 8% | 13%
CCn1ccc(C(=O)N2CCOCC2)n1 | 4% | 1% | 1% | -3% | -2% | 4%
C[C@@]12CCC[C@@](C)(C(=O)O)C1CC[C@@]13C[C@@H](NCc4ccccc4)[C@@](C)(CCC12)C3 (stereo not given in full) | / | 5% | -4% | 1% | -3% | 20%
FC(F)(F)c1cccc(-c2nc(-c3ccncc3)no2)c1 | / | 15µM* | ? | ? | 18% | ?
O=S(=O)(Nc1cccc(-c2ccc(N3CCCCCC3)nn2)c1)c1ccccc1F | / | 19µM* | ? | 16% | ? | ?
Cc1ccc(/C=N/NC(=O)c2ccncc2)cc1 | / | ? | 6% | -1% | -5% | 8%
CN1CCN(C(=O)c2ccc3c(c2)N(Cc2ccc(C(F)(F)F)cc2)C(=O)c2ccccc2S3)CC1 | 12% | -6% | / | / | / | /
O=C(Cc1ccccc1)Nc1ccc(SC(F)F)cc1 | 11µM* | 17µM* | 3.2µM* | 4µM* | 12% | ?
Cc1ccc(CNC(=O)c2cccc3c2C(=O)c2ccc(N4CCCCC4)cc2S3(=O)=O)cc1 | / | ? | 2% | 13% | -1% | ?
SMILES | SMN2 splice enh | FLuc modulator | Rab9 prom act | NPC1 prom act | ELG1 genotox | ELG1 repair inh
C/C(=N\NC(=O)C1(C)CC1(Br)Br)c1cccc(NC(=O)c2ccc(C)o2)c1 (stereo not given) | / | -14% | 2% | -5% | -20% | 7.3µM*
CC(NC(=O)c1ccc(C(F)(F)F)cc1)C(c1ccccc1)N1CCOCC1 (stereo not given) | -10% | -2% | 0% | -2% | -4% | 2%
CCCc1c(C)nc2ccccc2c1SCCC#N | -44% | -8% | -6% | 9% | -8% | 23µM*
COc1ccc(C(=O)Nc2cc(S(=O)(=O)c3ccc(Cl)cc3)c(O)c(C)c2C)cc1 | 15% | 8.5µM* | / | / | / | /
Cc1c(C(=O)NC(C)c2ccccn2)oc2c(Cl)cccc12 (stereo not given) | / | 2% | -1% | -1% | -1% | 29%
CCCCc1ccc(NC(=O)COCC)cc1 | 22% | 19µM* | 25% | 13% | 21µM* | ?
O=C(O)c1cccc(Nc2nc(-c3cc4ccccc4oc3=O)cs2)c1 | / | 6µM* | ? | 2.8µM* | ? | ?
CCOC(=O)CN1C(=O)C(C)(C)Oc2ccc(C(=O)Nc3ccccc3OC)cc21 | -2% | -3% | 1% | -1% | -9% | 18µM*
O=C(O)c1ccc(-c2ccc(OS(=O)(=O)c3ccccc3F)cc2)cc1 | / | 12µM* | ? | ? | ? | ?
Cn1ccnc1SCC(=O)c1c[nH]c2ccccc12 | 18µM* | 19µM* | 3.5µM* | 4µM* | 10µM* | ?
CC(=O)N1CCc2c(sc3c2c(=O)n(Cc2ccccc2)c(=O)n3CC(=O)Nc2ccc(C)c(F)c2)C1 | 9% | -1% | / | / | / | /
CC(=O)Nc1ccc(NC(=O)c2oc3cc(C)c(C)cc3c2C)cc1 | -15% | -4% | -5% | -1% | ? | -1%
CCOc1ccc(N2CC(C(=O)N3CCCC3)CC2=O)cc1 (stereo not given) | / | 0% | -7% | -5% | 4% | 14%
O=C(CSc1nnc(-c2cccnc2)n1Cc1ccco1)Nc1nc(-c2ccc(F)cc2)cs1 | -53% | 15µM* | -2% | 1% | -7% | 21µM*
CCc1ccccc1NC(=O)CSc1ncc2c(n1)-c1ccccc1N(C)S2(=O)=O | / | -2% | / | / | / | /
CC1CCCCN1C(=O)c1cc(-c2ccc3c(c2)OCO3)on1 (stereo not given) | / | 3.8µM* | 0.89µM* | 0.63µM* | 12µM* | ?
Cc1c(CCNC(=O)Cc2ccccc2)sc2nc(-c3ccc(F)cc3)nn12 | / | -14% | / | / | / | /
Cc1cc(C(=O)Cn2nc(C(=O)O)c3ccccc3c2=O)c(C)n1-c1ccccc1 | -7% | 0.95µM* | ? | 19% | ? | ?
COCCn1c(C)cc(C(=O)COC(=O)CCN2C(=O)c3ccccc3C2=O)c1C | 5% | ? | -3% | 0% | 1% | 8%
CC1(C)N([O-])c2cc([N+](=O)[O-])ccc2[N+]1=O | / | 11µM* | -24% | 0% | -1% | -18%
